# Data published in PubChem BioAssay (NCATS).
# Records with an inconclusive call do not appear. Entries that show only a call come without a potency. The source made the active and inactive calls. Calls follow the shape of the dose curve; as a rule, active = well fitted curve in the direction sought with a large enough effect; inconclusive = small, poorly fitted or top-dose-only effect, or another doubt; inactive = no such curve, though single readings can be large; an effect the other way counts as inactive or inconclusive.
# Tested on: Nanoluciferase (engineered Oplophorus gracilirostris luciferase)
# Test: Primary Nanoluciferase (NLuc) qHTS assay for identification of artifact compounds. (AID 1845222);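 also: NLuc secreted into diluted conditioned medium of S16 cells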
# Conditions: NLuc-conditioned medium, Nano-Glo luminescence, 5 min; series mostly up to 54.1 µM
# Procedure, shortened: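 Concentration-response data were obtained by luminescence after 5 min with Nano-Glo substrate at 1:100. The enzyme was diluted S16 NLuc-expressing cell medium, preincubated with compound for 15 min at RT. Curves were fitted with a 4-parameter Hill model.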
row,SMILES,Potency
1,Cc1csc(N(C(=O)CSc2ccc(-c3ccccc3)nn2)C2CC2)n1,inactive
2,CC12CCC(OC3OC(CO)C(O)C(O)C3OC3OC(CO)C(O)C(O)C3O)CC1CCC1C2CCC2(C)/C(=C3/COC(=O)C3)CCC12O (stereo not given),inactive
3,CCOc1nc(NC(=O)Cc2cc(OC)ccc2OC)cc(N)c1C#N,inactive
4,C/C(=C\CO[C@@H]1O[C@H](CO[C@H]2OC[C@](O)(CO)[C@H]2O)[C@@H](O)[C@H](O)[C@H]1O)C(C)(C)O,inactive

# Tested on: not listed separately
# Test: Primary redox qHTS assay for identification of artifact compounds. (AID 1845223)
# Conditions: Amplex Red/HRP redox cycling with DTT, fluorescence; series mostly up to 53.8 µM
# Procedure, shortened: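 Amplex Red (25 uM) and HRP (250 mU/mL) in HBSS, with compounds for 15 min, then 250 uM DTT for 30 min, room temperature, dark. Fluorescence 525/598 nm read; normalized to DMSO and 10 uM DA3003; Hill fit.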
SMILES,Potency,redox activity (% of DA3003)
COc1ccc(-c2csc(NC(=O)[C@H]3CCCCN3S(=O)(=O)c3ccc(C)cc3)n2)cc1,inactive,–
O=C(O)C1=CO[C@@H](O[C@@H]2O[C@H](CO)[C@@H](O)[C@H](O)[C@H]2O)[C@@H]2C(CO)=CC[C@H]12,inactive,–
C=C1C(=O)O[C@H]2/C=C(/C)[C@@H](OC(C)=O)C/C=C(\C)C[C@@H](OC(=O)/C(=C/C)COC(=O)/C(=C/C)CO)[C@@H]12,inactive,–
Oc1ccc(-c2cnc3ccc(NCc4ccco4)nn23)cc1,inactive,–
COC(=O)c1cc2c(C(F)(F)F)cc(-c3ccccc3)cc2n1O,inactive,–
COc1cc(OC)c2c(=O)[nH]c(-c3cc(C)c(OCCO)c(C)c3)nc2c1,inactive,–
C=C1C(=O)OC2C1CCC1(C)C(O)CC=C(C)C21 (stereo not given),inactive,–
CO[C@H]1[C@@H](O)[C@H](O[C@H]2CC[C@@]3(C)C(CCC4C3CC[C@]35COC6(COC(=O)C6)C3CCC45O)C2)O[C@@H](C)[C@@H]1OC1OC(CO)C(OC2OC(CO)C(O)C(O)C2O)C(O)C1O (stereo not given in full),–,-0.0298% [at 11.5 µM] (inactive)
Fc1ccc(-c2cncc(CN3CCN(c4cccc5c4OCCO5)CC3)c2)cc1,inactive,–
CC(C)C[C@H](C(=O)O)c1cc(-c2ccc(C(F)(F)F)cc2)cc(-c2ccc(C(F)(F)F)cc2)c1,inactive,–
COc1cc(/C=C2\CC[C@H]3COC[C@@H](c4cc(F)c(F)c(F)c4)N3C2=O)ccc1-n1cnc(C)c1,inactive,–
CC(C)(CNC(=O)c1cccc(-c2noc(C(F)(F)F)n2)c1)c1coc(-c2ccccc2)n1,inactive,–
C=C1CC[C@@H]2[C@](C)(CO)[C@H](O)CC[C@@]2(C)[C@@H]1CC(=O)C1=CCOC1=O,inactive,–
O=C(Nc1ccc(C(O)(C(F)(F)F)C(F)(F)F)cc1)c1ccc(C(F)(F)F)cc1,inactive,–
COC1=CC(=O)O/C1=C(/OC)[C@@H]1O[C@H]1c1ccccc1,inactive,–
COc1ccc(C2(N(C)C(=O)c3ccc(NC(=O)c4ccco4)cc3)CCOCC2)cc1,inactive,–

SMILES,Potency,redox activity (% of DA3003)
C[C@@H]1CC[C@]2(C(=O)O)CC[C@]3(C)C(=CCC4[C@@]5(C)CC[C@H](O)[C@](C)(C(=O)O)C5CC[C@]43C)C2[C@]1(C)O (stereo not given in full),inactive,–
CN(C)c1ccnc2sc3c(=O)n(N4CCCCCC4)cnc3c12,inactive,–
COCCCNC(=O)c1ccc(Cn2c(=O)c3ccccc3n(Cc3ccc(C(C)C)cc3)c2=O)cc1,inactive,–
O=C(Nc1ccc(Cl)cc1)c1ccccc1NCc1ccncc1,inactive,–
C[C@@H]1C[C@H]2O[C@@]3(O[C@@H]2C(C)(C)O)C(O)[C@@]2(C)C4CCC5C(C)(C)[C@@H](O[C@H]6OC[C@H](O)[C@@H](O)[C@@H]6O)CC[C@@]56C[C@@]46CC[C@]2(C)C13 (stereo not given in full),inactive,–
CC(=O)C=C=C1C(C)(C)CC(O)CC1(C)O[C@@H]1O[C@H](CO[C@H]2OC[C@](O)(CO)[C@H]2O)[C@@H](O)[C@H](O)[C@H]1O (stereo not given in full),inactive,–
Nc1ncnc2c1c(-c1ccc(Cl)cc1)nn2-c1cccc(-c2cnnn2Cc2cccc(-c3ccccc3)c2)c1,inactive,–
Cc1nc(C(=O)N2CCC[C@H]2Cc2nnc(-c3ccccc3)o2)c(-c2ccccc2F)s1,inactive,–
COc1cc2ncnc(Nc3cccc(I)c3)c2cc1OC,inactive,–
C=C1C(=O)O[C@@H]2[C@H]1CC(=O)[C@H](C)[C@@](O)(C(=O)/C=C/C)[C@H]2OC(=O)C(C)CC (stereo not given in full),inactive,–
CCC(CC)(NC(=O)C(C)C)C(=O)N[C@@H](CCCN=C(N)N)C(=O)NC1(C(=O)NC(c2ccc(F)cc2)c2ccc(F)cc2)CCCC1,inactive,–
C=C1CCC2C(C)(C)CCCC2(C)C1CC/C(C)=C\CO (stereo not given),inactive,–
CCc1ccccc1OC[C@@H](O)CN[C@H]1CCCc2ccccc21,inactive,–
COc1cc(-c2nc(N[C@H](CO)Cc3ccccc3)ccc2C(=O)NCCOc2ccccc2)cc(OC)c1OC,inactive,–
CC(C)(C)Sc1c(CC(C)(C)C(=O)O)n(Cc2ccc(Cl)cc2)c2ccc(OCc3ccc4ccccc4n3)cc12,inactive,–
